Hits are enriched below; roughly 2.2% of the tested compounds scored in any of these assays.
FBPA Giardia inh – blocks Giardia fructose-bisphosphate aldolase activity | A8B2U2 | purified Giardia FBPA | AID 2451 | Potency, µM (doses to about 59.6 µM), for inactives: at the highest dose activity, negative = inhibition, hits mostly inhibitors | actives 0.71% (n = 290,000); active = well fitted inhibition curve with a large enough effect; inconclusive = small, poorly fitted or top-dose-only effect, or effect the other way; note: nearly all actives have a fitted effect of over 55% in size
Target sequence (A8B2U2 whole entry, looked up): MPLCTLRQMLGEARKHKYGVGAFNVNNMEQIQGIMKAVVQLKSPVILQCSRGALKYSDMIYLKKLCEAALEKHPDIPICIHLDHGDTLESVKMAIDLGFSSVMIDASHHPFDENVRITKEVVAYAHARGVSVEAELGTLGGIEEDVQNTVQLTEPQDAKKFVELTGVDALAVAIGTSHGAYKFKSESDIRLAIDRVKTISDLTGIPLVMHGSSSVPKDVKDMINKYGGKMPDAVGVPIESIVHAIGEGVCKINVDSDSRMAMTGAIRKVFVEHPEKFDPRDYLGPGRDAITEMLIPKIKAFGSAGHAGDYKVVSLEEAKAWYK
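40 nM FBPA preincubated 10 min at RT with compound (up to 57.5 uM final), then substrate plus GAPDH/TPI/NAD/arsenate coupling and diaphorase/resazurin added. Fluorescence read after 20 min at RT, 525/598 nm.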
VACV mCherry inh – vaccinia inhibition (mCherry reporter). actives 0.63% (n = 310,000). Vaccinia virus mCherry reporter infection, fluorescence. Potency, µM (doses to about 36.5 µM), inactives show top-dose activity change, negative = inhibition, hits mostly inhibitors. AID 720579; calls by dose curve; tested in A549 cells; note: nearly all actives have a fitted effect of over 35% in size
FMDV antiviral – blocks foot and mouth disease virus. FMDV antiviral cell-based qHTS. Potency, µM (highest dose often 57.9 µM), for inactives: at the top dose activity change, negative = inhibition, usual class: inhibitors. actives 1.2% (n = 410,000). AID 1159524; calls by dose curve; tested in HEK293T cells; note: read-out not given here; nearly all actives have a fitted effect of over 45% in size
Vaccinia Venus – vaccinia inhibition (Venus reporter); Vaccinia virus Venus reporter expression, fluorescence; Potency, µM (top dose mostly 36.5 µM), without a hit: at the highest dose activity change, negative = inhibition, most hits filed as inhibitors; actives 0.46% (n = 330,000); AID 720580; calls by dose curve; tested in A549 cells; note: nearly all actives have a fitted effect of over 30% in size
Numbers without * were called inactive; [ ] = another dose, or the depositor's remark. % is set by controls: 0 for no effect and ±100 for the full control effect; potency is the fitted concentration of half-maximal effect.

For O=C(O)CCCCNCc1ccccc1 the results were FBPA Giardia inh -4%, VACV mCherry inh inactive and Vaccinia Venus -10%.
`CCSc1nc2ccccc2n1C(=O)/C=C/c1ccc(OC)c(OC)c1` gave FBPA Giardia inh -3%, VACV mCherry inh 28µM*, FMDV antiviral 20µM* and Vaccinia Venus inconclusive.
c1csc(-c2nnc(NC3CCCCC3)c3ccccc23)c1 was read as FBPA Giardia inh -5%, VACV mCherry inh inconclusive, FMDV antiviral 40µM* and Vaccinia Venus inconclusive.
Screening C=CC[C@@H](CC(=O)N(CCO)Cc1ccccc1)C(=O)N[C@@H](COC(=O)[C@H](CC=C)CC(=O)OC(C)(C)C)Cc1c[nH]c2ccccc12 returned VACV mCherry inh inconclusive, FMDV antiviral -25% and Vaccinia Venus 11µM*.
Screening CN(C(=O)c1cnc(N2CCN(c3ncccn3)CC2)c2ccccc12)c1ccc(Cl)cc1 returned FBPA Giardia inh -30%, VACV mCherry inh -16%, FMDV antiviral 20µM* and Vaccinia Venus -5%.
`CC(C)(O)/C=C/C(=O)[C@](C)(O)C1[C@H](O)C[C@@]2(C)C3CC=C4C(C[C@H](O)[C@@H](O)C4(C)C)[C@]3(C)C(=O)C[C@]12C` (stereo partly drawn) gave VACV mCherry inh inconclusive, FMDV antiviral inconclusive and Vaccinia Venus 1.6µM*.
For COc1ccc(CC(=O)NCC(c2cccs2)S(=O)(=O)c2ccc(F)cc2)cc1 (stereo not drawn) the results were VACV mCherry inh -11%, FMDV antiviral -19% and Vaccinia Venus -9%.
COc1cccc2c1C(=O)C=C(C)C2=O was read as FBPA Giardia inh inconclusive, VACV mCherry inh 9%, FMDV antiviral inconclusive and Vaccinia Venus 316%.
For C=CCn1c(SCc2ccc(C(=O)Nc3nccs3)cc2)nnc1-c1ccc(C)c(Cl)c1 the results were FBPA Giardia inh -1%, VACV mCherry inh inconclusive, FMDV antiviral 28µM* and Vaccinia Venus inconclusive.
COc1cccc(/C=N/NC(=O)Cn2nc(C)c([N+](=O)[O-])c2C)c1O was read as FBPA Giardia inh -29%, VACV mCherry inh 11µM*, FMDV antiviral -6% and Vaccinia Venus inconclusive.
For COc1cc(C(=O)Nc2nc(-c3cc(C)ccc3C)c(C)s2)ccc1OCC(=O)Nc1ccc(F)cc1 the results were FBPA Giardia inh 8%, VACV mCherry inh inactive, FMDV antiviral inconclusive and Vaccinia Venus -14%.
For COc1ccc(OC)c(Nc2c3ccccc3nc3ccccc23)c1 the results were FBPA Giardia inh -5%, VACV mCherry inh inconclusive, FMDV antiviral inconclusive and Vaccinia Venus inconclusive.
`COC(=O)[C@]12CCCCC=C1N(Cc1cccc3ccccc13)C(=O)[C@H](CC(=O)NCc1ccc(OC)c(OC)c1)C2` gave VACV mCherry inh inconclusive, FMDV antiviral 14µM* and Vaccinia Venus -26%.
Screening O=C(CCS(=O)(=O)c1nc(-c2cccs2)cc(C(F)(F)F)n1)Nc1cc(Br)ccc1O returned VACV mCherry inh -14%[7.34 µM], FMDV antiviral 14µM* and Vaccinia Venus -10%[7.34 µM].
`CC(C)(C)C1C/C(=C/c2ccccn2)C(=O)/C(=C/c2ccccn2)C1` (stereo not drawn) gave FBPA Giardia inh inconclusive, VACV mCherry inh inconclusive, FMDV antiviral 3.5µM* and Vaccinia Venus inconclusive.
For O=C(NC(=S)Nc1ccccc1N1CCCC1)c1ccco1 the results were FBPA Giardia inh 14µM*, VACV mCherry inh -13%, FMDV antiviral -9% and Vaccinia Venus -1%.
`Cc1cc(C(=O)COC(=O)c2n[nH]c3ccccc23)c(C)n1C` gave FBPA Giardia inh -4% and FMDV antiviral -39%.
`CCC(CC)C1C(C#N)=C(N)Oc2n[nH]c(-c3ccccc3)c21` (stereo not drawn) gave FBPA Giardia inh -7%, VACV mCherry inh inconclusive and Vaccinia Venus inconclusive.
Screening O=C(COc1ccccc1Cl)Nc1ccc(N2CCN(C(=O)c3ccccc3)CC2)cc1 returned FMDV antiviral 22µM*.
Screening O=C(CSc1cccc[n+]1[O-])Nc1cccc(S(=O)(=O)NC2=NCCCCC2)c1 returned FBPA Giardia inh 2%, VACV mCherry inh inactive, FMDV antiviral -11% and Vaccinia Venus -1%.
Screening CCOC(=O)C1=C(Cc2ccc(Cl)cc2)C(=O)c2ccccc2C1=O returned FBPA Giardia inh 2.5µM*, VACV mCherry inh 305%, FMDV antiviral inconclusive and Vaccinia Venus inactive.
Cc1ccc2nc(-c3ccc(N)cc3)sc2c1 was read as FBPA Giardia inh -9%, VACV mCherry inh inconclusive, FMDV antiviral 8.9µM* and Vaccinia Venus inconclusive.
For CNc1nc(OC)nc(N(C#N)CN2C(=O)c3ccccc3S2(=O)=O)n1 the results were FBPA Giardia inh 3%, VACV mCherry inh -7%, FMDV antiviral inconclusive and Vaccinia Venus -11%.
For Cc1ccccc1C1(CC(=O)N2CCC[C@H]2C(N)=O)CC(=O)N(C2CCCC2)C1=O (stereo partly drawn) the results were VACV mCherry inh -8%, FMDV antiviral 16% and Vaccinia Venus -3%.
`Clc1cccc(Cl)c1OCCCCN1CCCCC1` gave FBPA Giardia inh inconclusive and FMDV antiviral -4%.
COc1ccccc1C1CN(CC(=O)N[C@H]2CCCCNC2=O)Cc2ccccc2O1 (stereo partly drawn) was read as VACV mCherry inh -15%, FMDV antiviral -6% and Vaccinia Venus 6%.
Cc1ccc(S(=O)(=O)NC(=S)c2ccccc2)cc1 was read as VACV mCherry inh -24%, FMDV antiviral 43% and Vaccinia Venus -7%.
`CCOC(=O)N1CCN(Cc2ccc3c(c2)CN(C(=O)c2cc(-c4ccccc4)no2)CCO3)CC1` gave VACV mCherry inh -26%, FMDV antiviral 25µM* and Vaccinia Venus -29%.
For CCn1c(=O)cc(SCC(=O)Nc2ccc(C)cn2)c2ccccc21 the results were FBPA Giardia inh 3%, VACV mCherry inh inconclusive, FMDV antiviral 25% and Vaccinia Venus 10µM*.
O=C(CS(=O)c1ccccc1[N+](=O)[O-])Oc1ccc(Br)cc1 (stereo not drawn) was read as FBPA Giardia inh -13%, VACV mCherry inh -1%, FMDV antiviral -10% and Vaccinia Venus -3%.
Screening Cc1ccc(C(=O)Nc2ccccc2[N+](=O)[O-])cc1S(=O)(=O)N1CCOCC1 returned FBPA Giardia inh 9%, VACV mCherry inh inactive, FMDV antiviral -2% and Vaccinia Venus -3%.
COc1ccccc1CCNc1ncnc2sc(C(=O)N3CCCN(C=O)CC3)c(C)c12 was read as VACV mCherry inh -13%, FMDV antiviral -26% and Vaccinia Venus -6%.
Screening COc1ccc2c(c1)CCc1cnc(-n3ncc(C(=O)N(C)CCc4ccccn4)c3C)nc1-2 returned VACV mCherry inh -10%, FMDV antiviral -11% and Vaccinia Venus -30%.
Screening CC(C)(C)C(=O)OCCNc1nc(-c2cccs2)nc2ccccc12 returned VACV mCherry inh -24% and Vaccinia Venus -22%.
For CCC(NC(=O)Nc1ncccc1C)(C(F)(F)F)C(F)(F)F the results were FBPA Giardia inh 0%, FMDV antiviral -24% and Vaccinia Venus -8%.
For CCCCCCCCn1c(=O)c(C(=O)OC)c(N)c2ccccc21 the results were FBPA Giardia inh 0%, VACV mCherry inh inconclusive, FMDV antiviral inconclusive and Vaccinia Venus inconclusive.
For COc1cc2c(C#N)c(N3CCc4ccccc4C3)nc(N)c2c(N)n1 the results were FBPA Giardia inh 1.8µM*, VACV mCherry inh -15%, FMDV antiviral 0% and Vaccinia Venus inconclusive.
`O=C(/C=C/c1ccc(F)cc1)c1ccccc1Br` gave FBPA Giardia inh 3%, VACV mCherry inh inconclusive, FMDV antiviral 22µM* and Vaccinia Venus 28µM*.

Assay outcomes from PubChem BioAssay.
